These results are taken from the supplement of paper PMC10981050.

Holding throughout (test): cell viability relative to vehicle control; higher = less cytotoxic
Holding throughout (settings): 10 µM

One test relates to K562. In outline:
(§1)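 CRISPR-edited mutant clones and isogenic wild-type clones from four leukaemia lines were screened against Selleck bioactive, kinase and epigenetic probe libraries, with identity-inconsistent compounds excluded. Each compound was acoustically dispensed at a single 10 µM dose into 384-well plates holding 2000 cells in 50 µL medium per well. After 48 h the supernatant was removed and CellTiter-Glo luminescence was read. Viability was expressed as percent of the on-plate vehicle control and analysed in Genedata Screener.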

In the next test the test system is MARIMO. The essentials:
as §1

In another test the test system is MOLM14. In outline:
as §1

The test system of the next test is OCI-AML2. In outline:
as §1

Where “and” joins values, the source holds several entries; their conditions need not be identical. Equal values may be shown once.

Consider `C=C1CC[C@@H]2[C@](C)(CO)[C@H](O)CC[C@@]2(C)[C@@H]1C/C=C1/C(=O)OC[C@H]1O` [Andrographolide], for which the cell viability (usually a read-out of living cells in per cent, often relative to untreated cells) in the test on K562 (SRSF2 genotype: SRSF2 P95H/wt) is 64.7% and 47.9%; in the test on K562 (SRSF2 genotype: SRSF2 wt/wt), 59.5%; in the test on MARIMO (SRSF2 genotype: SRSF2 P95H/wt) it was 20.5%; in the test on MARIMO (SRSF2 genotype: SRSF2 wt/wt), 19.6%; in the test on MOLM14 (SRSF2 genotype: SRSF2 P95H/wt) it was 11.1%; in the test on MOLM14 (SRSF2 genotype: SRSF2 wt/wt), 6.73%. Moreover, the cell viability amounted to 23.4% in the test with OCI-AML2 (SRSF2 genotype: P95H/wt) and 22.4% in the test with OCI-AML2 (SRSF2 genotype: wt/wt).
Turning to `CC(COc1ccccc1Cc1ccccc1)N1CCCCC1` (configuration not stated) [Benproperine phosphate], the cell viability in the test on K562 (SRSF2 genotype: SRSF2 P95H/wt) was 82.8% and 87.2%; with K562 (SRSF2 genotype: SRSF2 wt/wt) it was 91.3%; with MARIMO (SRSF2 genotype: SRSF2 P95H/wt) it was 70.4%; with MARIMO (SRSF2 genotype: SRSF2 wt/wt) it was 78.5%; with MOLM14 (SRSF2 genotype: SRSF2 P95H/wt), 82.5%; in the test on MOLM14 (SRSF2 genotype: SRSF2 wt/wt), 88.2%. The cell viability in the test with OCI-AML2 (SRSF2 genotype: P95H/wt) amounted to 93.7%; in the test on OCI-AML2 (SRSF2 genotype: wt/wt) it was 84.7%.
As for `COc1cc2oc(=O)ccc2cc1O` [Isoscopoletin], the cell viability is 95.2% and 95.4% in the test with K562 (SRSF2 genotype: SRSF2 P95H/wt); 96.4% in the test with K562 (SRSF2 genotype: SRSF2 wt/wt); 95.6% in the test with MARIMO (SRSF2 genotype: SRSF2 P95H/wt); 94.7% with MARIMO (SRSF2 genotype: SRSF2 wt/wt); 104% in the test on MOLM14 (SRSF2 genotype: SRSF2 P95H/wt); 97.2% with MOLM14 (SRSF2 genotype: SRSF2 wt/wt). The cell viability worked out at 97.1% with OCI-AML2 (SRSF2 genotype: P95H/wt) and 93.8% in the test on OCI-AML2 (SRSF2 genotype: wt/wt).
With `CC12CCC(C1)C(C)(C)C2O` (configuration not stated) [Fenchyl Alcohol], the cell viability in the test with K562 (SRSF2 genotype: SRSF2 P95H/wt) was 105% and 94.5%; in the test on K562 (SRSF2 genotype: SRSF2 wt/wt), 91.5%; with MARIMO (SRSF2 genotype: SRSF2 P95H/wt), 89.9%; in the test on MARIMO (SRSF2 genotype: SRSF2 wt/wt), 100%; in the test with MOLM14 (SRSF2 genotype: SRSF2 P95H/wt), 96.4%; in the test on MOLM14 (SRSF2 genotype: SRSF2 wt/wt), 96.6%. Moreover, the results for the cell viability with OCI-AML2 (SRSF2 genotype: P95H/wt) and in the test with OCI-AML2 (SRSF2 genotype: wt/wt) were 91.5% and 89.1%, respectively.
As to `CC(=O)Oc1ccc2c(c1)Oc1cc(OC(C)=O)ccc1C21OC(=O)c2cc(C(=O)ON3C(=O)CCC3=O)ccc21.CC(=O)Oc1ccc2c(c1)Oc1cc(OC(C)=O)ccc1C21OC(=O)c2ccc(C(=O)ON3C(=O)CCC3=O)cc21`, the cell viability in the test on K562 (SRSF2 genotype: SRSF2 P95H/wt) is 90.8% and 93.8%; in the test on K562 (SRSF2 genotype: SRSF2 wt/wt) it was 99.6%; in the test on MARIMO (SRSF2 genotype: SRSF2 P95H/wt), 98.1%; in the test on MARIMO (SRSF2 genotype: SRSF2 wt/wt), 77.4%; with MOLM14 (SRSF2 genotype: SRSF2 P95H/wt), 92.8%; in the test with MOLM14 (SRSF2 genotype: SRSF2 wt/wt) it was 63.6%. The results for the cell viability in the test on OCI-AML2 (SRSF2 genotype: P95H/wt) and with OCI-AML2 (SRSF2 genotype: wt/wt) were 75.5% and 77.9%, respectively.
As for `CN(CCO)CC(O)Cn1cnc2c1c(=O)n(C)c(=O)n2C` (configuration not stated) [Xanthinol Nicotinate], the cell viability in the test with K562 (SRSF2 genotype: SRSF2 P95H/wt) was 99.3% and 90.3%; with K562 (SRSF2 genotype: SRSF2 wt/wt), 97.9%; in the test with MARIMO (SRSF2 genotype: SRSF2 P95H/wt), 98.2%; with MARIMO (SRSF2 genotype: SRSF2 wt/wt), 105%; with MOLM14 (SRSF2 genotype: SRSF2 P95H/wt), 95.4%; in the test with MOLM14 (SRSF2 genotype: SRSF2 wt/wt) it was 97.7%. Also, the values for the cell viability in the test on OCI-AML2 (SRSF2 genotype: P95H/wt) and in the test on OCI-AML2 (SRSF2 genotype: wt/wt) were 73.7% and 90.5%, respectively.
Consider `N#CC(=Cc1cn(-c2ccccc2)c2ccccc12)C(=O)O`, for which the cell viability is 111% and 90.4% in the test with K562 (SRSF2 genotype: SRSF2 P95H/wt); 93.5% in the test on K562 (SRSF2 genotype: SRSF2 wt/wt); 86.3% in the test on MARIMO (SRSF2 genotype: SRSF2 P95H/wt); 94.5% in the test on MARIMO (SRSF2 genotype: SRSF2 wt/wt); 89.2% with MOLM14 (SRSF2 genotype: SRSF2 P95H/wt); 97.2% in the test on MOLM14 (SRSF2 genotype: SRSF2 wt/wt). Moreover, the cell viability in the test with OCI-AML2 (SRSF2 genotype: P95H/wt) is 91%; in the test on OCI-AML2 (SRSF2 genotype: wt/wt), 95.4%.
`Cc1cc(C)n(C)n1` [1,3,5-Trimethylpyrazole]: the cell viability was 110% and 105% in the test on K562 (SRSF2 genotype: SRSF2 P95H/wt); 115% in the test on K562 (SRSF2 genotype: SRSF2 wt/wt); 113% in the test with MARIMO (SRSF2 genotype: SRSF2 P95H/wt); 109% in the test with MARIMO (SRSF2 genotype: SRSF2 wt/wt); 97.9% in the test on MOLM14 (SRSF2 genotype: SRSF2 P95H/wt); 110% with MOLM14 (SRSF2 genotype: SRSF2 wt/wt). Besides, the cell viability with OCI-AML2 (SRSF2 genotype: P95H/wt) and with OCI-AML2 (SRSF2 genotype: wt/wt) was 104% in each case.
Take `C#C[C@]1(OC(C)=O)CC[C@H]2[C@@H]3CCC4=C[C@@H](OC(C)=O)CC[C@@H]4[C@H]3CC[C@@]21C` [Ethynodiol diacetate]: the cell viability is 78.7% and 88.6% with K562 (SRSF2 genotype: SRSF2 P95H/wt); 80.7% with K562 (SRSF2 genotype: SRSF2 wt/wt); 51.5% in the test with MARIMO (SRSF2 genotype: SRSF2 P95H/wt); 46.5% with MARIMO (SRSF2 genotype: SRSF2 wt/wt); 63.6% in the test with MOLM14 (SRSF2 genotype: SRSF2 P95H/wt); 78.8% in the test on MOLM14 (SRSF2 genotype: SRSF2 wt/wt). For the same molecule, the cell viability is 30.3% in the test with OCI-AML2 (SRSF2 genotype: P95H/wt) and 36.3% in the test on OCI-AML2 (SRSF2 genotype: wt/wt).
